Assay outcomes: PubChem BioAssay, National Center for Advancing Translational Sciences (NCATS)
A selection: hits, their analogues and other compounds. The true share with any hit is near 19%.
TGFb inhibitor – inhibitors of TGF-b signaling. AID 588855. HepG2 CAGA-GFP TGF-b/SMAD3 reporter, GFP fluorescence, 18 h; TGF-beta stimulated, 500 pg/mL final. 410,000 tested, 1.2% active. Potency, µM (highest dose often 46.1 µM), without a hit: at the top dose activity, negative = inhibition, most hits filed as inhibitors; further: potency means the concentration at half of the fitted maximal effect; on the % scale 0 is the no-effect control and ±100 the full control effect; nearly all actives have a fitted effect of over 65% in size
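First, reporter cells (HEPG2 CAGA-GFP) rested 2 h at 37 degrees C. Next, compounds were pinned in and TGF-beta added to 500 pg/mL final. After 18 h, GFP was imaged per cell and summed per well.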
TDP1 cell noCPT – qHTS for Inhibitors of human tyrosyl-DNA phosphodiesterase 1 (TDP1): qHTS in cells in absence of CPT. DT40 Tdp1-/- hTDP1 cells, no CPT, ATP luminescence, 48 h. Potency, µM (top dose mostly 46.2 µM), for the others: at the highest dose activity change, negative = growth inhibition, usual class: inhibitors. 420,000 tested, 15% active. AID 686978, 2013; further: potency means the concentration at half of the fitted maximal effect; on the % scale 0 is the no-effect control and ±100 the full control effect; nearly all actives have a fitted effect of over 55% in size
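Chicken DT40 Tdp1-/- cells complemented with human TDP1, screened without camptothecin (DMSO vehicle only), 400 cells/well. Compounds pin-transferred, cells incubated at 37 °C for at least 48 hr. Growth read as ATP-dependent luminescence (CellTiter-Glo, 30 min at RT).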
TDP1 cell CPT – DT40-hTDP1 cell growth loss with CPT. AID 686979. 420,000 tested, 12% active. chicken DT40 Tdp1-/-;hTDP1 cells + 20 nM CPT, ATP luminescence, 48 h. Potency, µM (titrated, usually from 46.2 µM), for inactives: at the highest dose activity change, negative = growth inhibition, actives largely listed as inhibitors; further: potency means the concentration at half of the fitted maximal effect; on the % scale 0 is the no-effect control and ±100 the full control effect; nearly all actives have a fitted effect of over 55% in size
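Chicken DT40 Tdp1-/- cells complemented with human TDP1, 400 cells/well, exposed to compounds plus 20 nM camptothecin for at least 48 h at 37 C; viability read as ATP content by CellTiter-Glo luminescence.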
IL-1B inflam inh – inhibitors of inflammasome signaling (IL-1 beta secretion); THP-1 LPS/ATP IL-1B secretion, AlphaLISA, 16 h; active compounds read low; activity change, % at 57.5 µM; 360,000 tested, 4.7% active; AID 743279; in the data active means activity change below about -50%; inconclusive means mostly about -30% to -49%; further: on the % scale 0 is the no-effect control and ±100 the full control effect
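THP-1 cells pretreated 1 hr with compounds (up to 57.5 uM final), then stimulated with LPS (250 ng/mL final) plus ATP (1.25 mM final); secreted IL-1B measured by AlphaLISA after 16 hr, decreased signal indicating inhibition.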
TDP1 inh – TDP1 (human) enzyme inhibition; recombinant TDP1, AlphaScreen DNA substrate cleavage; Potency, µM (titrated, usually from 130 µM), inactives show top-dose activity change, negative = inhibition, most hits filed as inhibitors; 350,000 tested, 0.28% active; AID 485290; further: potency means the concentration at half of the fitted maximal effect; on the % scale 0 is the no-effect control and ±100 the full control effect; nearly all actives have a fitted effect of over 40% in size
Target sequence (Q9NUW8 whole entry, looked up): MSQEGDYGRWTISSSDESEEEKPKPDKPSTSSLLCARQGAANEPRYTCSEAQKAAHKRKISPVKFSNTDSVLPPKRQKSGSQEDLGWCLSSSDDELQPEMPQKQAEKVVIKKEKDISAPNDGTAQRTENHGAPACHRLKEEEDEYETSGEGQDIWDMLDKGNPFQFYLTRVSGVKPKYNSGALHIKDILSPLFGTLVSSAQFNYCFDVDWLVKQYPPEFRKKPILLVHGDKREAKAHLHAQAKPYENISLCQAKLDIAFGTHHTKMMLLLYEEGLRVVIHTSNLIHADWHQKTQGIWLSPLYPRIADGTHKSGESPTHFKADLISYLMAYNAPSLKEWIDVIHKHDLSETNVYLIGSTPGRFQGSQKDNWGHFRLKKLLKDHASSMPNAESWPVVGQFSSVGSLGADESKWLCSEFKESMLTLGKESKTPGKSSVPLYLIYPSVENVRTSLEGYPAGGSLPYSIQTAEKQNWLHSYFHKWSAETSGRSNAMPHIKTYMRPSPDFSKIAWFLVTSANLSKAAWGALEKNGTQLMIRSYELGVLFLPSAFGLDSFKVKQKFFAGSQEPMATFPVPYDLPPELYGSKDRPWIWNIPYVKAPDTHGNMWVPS
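Tdp1 1 nM final; 15 min RT w/ cpd; substrate 15 nM, 5 min; beads 10 ug/ml, 10 min; AlphaScreen read. Neg ctrl: no enzyme.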
HepG2 viability – counter-screen for TGF-b inhibitors: cytotoxicity in HepG2 cells; HepG2 CAGA-GFP viability, ATP luminescence, 18 h; Potency, µM (series often up to 46.1 µM), for the others: at the highest dose activity change, negative = cytotoxicity, usual class: cytotoxic; 410,000 tested, 0.76% active; AID 588856; further: potency means the concentration at half of the fitted maximal effect
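HepG2 CAGA-GFP cells (1000/well, DMEM with 1% FBS) received compound, then TGF-beta at 500 pg/mL final, and were incubated 18 hours at 37 degrees C. Viability was read by CellTiter-Glo luminescence. Media-only wells were set as complete cell-killing and DMSO as no toxicity.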
An asterisk follows results filed as active; ? = inconclusive; . = no result given; [ ] = dose if it differs, or a comment. Unless noted, the call rests on the fitted dose curve; in most records, active means well fitted curve in the direction sought with a large enough effect; inconclusive means small, poorly fitted or top-dose-only effect, or another doubt; inactive means no such curve, though single readings can be large; an effect the other way counts as inactive or inconclusive.

SMILES	TGFb inhibitor	TDP1 cell noCPT	TDP1 cell CPT	IL-1B inflam inh	TDP1 inh	HepG2 viability
CCOC(=O)CCN1C(=O)[C@H]2[C@H]3[C@H](O)[C@H](O)C/C(=N/NC(=O)OCc4ccc(OC)cc4)[C@H]3CC[C@@H]2C1=O	.	.	.	.	5%[21 µM]	.
CCCCN1CC(c2nc3ccccc3n2CCCCOc2cc(C)cc(C)c2)CC1=O (centres undefined)	?	7.3µM*	12µM*	.	3%	-106%
COCCn1cnc2c1c(=O)[nH]c(=O)n2Cc1ccccc1	6%	-13%	1%	-10	.	3%
COc1cccc(-c2cc3nc(NCc4ccc(C)cc4C)n(C)c(=O)c3s2)c1	-27%	?	?	56	.	-26%
CC(=O)c1ccc(N2C(=O)C3C(C2=O)C(C(=O)c2ccc(Cl)cc2)N2CCCC32)cc1 (centres undefined)	8%	10µM*	8.2µM*	-109*	7%	-21%
Cn1nc(C(C)(C)C)cc1NC(=O)C1(C)CCN1C(=O)c1ccccc1CCc1ccccc1 (centres undefined)	?	?	18µM*	-5	.	-15%
Cc1cc(C)c(NC(=O)CSc2cn(CC(=O)N3CCOCC3)c3ccccc23)c(C)c1	0%	-27%	-10%	.	0%	-15%
O=C(CSc1nc2ccc(Nc3nc(N4CCOCC4)nc(N4CCOCC4)n3)cc2s1)N1CCOCC1	-7%	18µM*	21µM*	-13	3%	1%
CCc1ccc(-c2nn(CC(=O)NC3CCCCC3)c3c2cnc2ccc(F)cc23)cc1	10%	11%	-12%	.	2%	-3%
O=C(Nc1cccc(S(=O)(=O)N2CCCCC2)c1)Nc1ccc(Cl)cc1Cl	?	?	?	-87*	0%	10%
CCCc1cc(=O)oc2cc(C)cc(OCC(=O)Nc3ccc(CN4CCOCC4)cc3)c12	5%	5.8µM*	18µM*	0	4%	1%
Cc1cccc(N2CCN(C(=O)CCC(=O)N3CC(C)Oc4ccc(C)cc43)CC2C)c1 (centres undefined)	?	?	16µM*	-26	.	-32%
COc1ccc(N2CCN(C(=O)c3ccc(C)cc3)CC2)c([N+](=O)[O-])c1	8%	?	?	-4	7%	-26%
Brc1cccc[n+]1CCCCCC[n+]1ccccc1Br	9%	18µM*	?	.	.	-25%
O=C1NC2(CCCCCC2)C(=O)N1Cc1ccc(F)cc1Cl	1%	-16%	-1%	11	1%	-36%
O=c1c2ccccc2n2c(-c3ccc(F)c(F)c3)nnc2n1CCc1ccccc1	-14%	?	?	.	6%	-8%
O=C1CCCC2=C1C1(CCCC1)N=C(Nc1nc3ccccc3n1Cc1ccccc1)N2	.	.	.	.	1%	.
CC1CC(O)C(C)CN1 (centres undefined)	?	-5%	15%	3	.	16%
Cc1cccc(CCNC(=O)Cn2ncc3c(=O)oc4ccccc4c32)c1	7%	-19%	?	.	-2%	16%
CCN(CC)CCC(=O)N1c2ccccc2Sc2ccc(Cl)cc21	?	?	15µM*	-71*	4%	-27%
CC(=O)N1c2ccccc2C(C)(c2ccc(C)cc2)CC1(C)C (centres undefined)	-17%	.	.	.	.	-35%
O=C(NCC(c1cccs1)N1CCOCC1)c1cn(-c2ccccc2)nc1-c1ccccc1 (centres undefined)	-10%	18µM*	?	0	2%	-35%
O=C(Nc1nc2ccccc2[nH]1)c1cccc(F)c1	2%	16µM*	?	24	0%	-38%
